In PubChem BioAssay (EPA / NIEHS) one finds AC50 and outcome data, which are given here for six molecules.

Common to all, as to conditions: mRNA level, 48 h; actives raise or lower the signal
Read-out in test [1]: Cytochrome P450 4A22 (Homo sapiens) (UniProt Q5TCH4)
Description: LTEA_HepaRG_CYP4A22: Life Technologies and Expression Analysis (LTEA) Assay for Cytochrome P450 4A22 (CYP4A22) using HepaRG (AID 2283495). The method in brief: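 Concentration-response (8 points, max 100 uM, 0.5% DMSO) in human HepaRG liver cells after 48 h exposure. CYP4A22 mRNA by TaqMan qRT-PCR with housekeeping-gene normalization.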

Read-out in test [2]: Cytochrome P450 7A1 (Homo sapiens) (UniProt P22680)
Kind of test: LTEA_HepaRG_CYP7A1: Life Technologies and Expression Analysis (LTEA) Assay for Cytochrome P450 7A1 (CYP7A1) using HepaRG (AID 2283496). The method in brief: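 HepaRG, 48 h exposure, 8-pt half-log series from 100 uM, 0.5% DMSO vehicle, duplicates. Readout: TaqMan qRT-PCR mRNA vs three housekeeping genes; bidirectional curve fit against DMSO baseline.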

Read-out in test [3]: Glutathione S-Transferase (GSTA2), GSTA2 (gene 2939)
Kind of test: LTEA_HepaRG_GSTA2: Life Technologies and Expression Analysis (LTEA) Assay for Glutathione S-Transferase (GSTA2) using HepaRG (AID 2283497). The method in brief: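 GSTA2 transcript levels came from Fluidigm TaqMan qRT-PCR normalized to three housekeeping genes, fitted in both directions against DMSO. HepaRG cultures received chemicals for 48 h in serum-free induction medium (0.5% DMSO), 8 half-log concentrations up to 100 uM, duplicate.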

Read-out in test [4]: Glutamate-cysteine ligase catalytic (GCLC), GCLC (gene 2729)
Kind of test: LTEA_HepaRG_GCLC: Life Technologies and Expression Analysis (LTEA) Assay for Glutamate-cysteine ligase catalytic (GCLC) using HepaRG (AID 2283498). Summed up: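 Expression by TaqMan qRT-PCR, normalized to three housekeeping genes (ACTB, GAPDH, POLR2A), with up- or down-regulation fitted against DMSO. HepaRG cells dosed in duplicate for 48 h with 8 half-log concentrations up to 100 uM, vehicle 0.5% DMSO.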

Read-out in test [5]: Glutamate-cysteine ligase regulatory (GCLM), GCLM (gene 2730)
Description: LTEA_HepaRG_GCLM: Life Technologies and Expression Analysis (LTEA) Assay for Glutamate-cysteine ligase regulatory (GCLM) using HepaRG (AID 2283500). Summed up:
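Endpoint is GCLM transcript level by qRT-PCR, normalized to three housekeeping genes, after 48 h chemical exposure of human HepaRG cells (0.5% DMSO vehicle, top 100 uM, half-log dilutions). Fitting was bidirectional relative to DMSO.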

Read-out in test [6]: Glutathione S-transferase M3 (GSTM3), GSTM3 (gene 2947)
Description: LTEA_HepaRG_GSTM3: Life Technologies and Expression Analysis (LTEA) Assay for Glutathione S-transferase M3 (GSTM3) using HepaRG (AID 2283501). The method in brief:
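Expression of GSTM3 is determined by qRT-PCR in human liver HepaRG cells treated 48 h with an 8-point half-log range from 100 uM in 0.5% DMSO.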

Read-out in test [7]: Heat shock 70 kDa protein 1 (HSPA1A), gene 3303
Description: LTEA_HepaRG_HSPA1A: Life Technologies and Expression Analysis (LTEA) Assay for Heat shock 70 kDa protein 1 (HSPA1A) using HepaRG (AID 2283502). Summed up:
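Cells were plated and cultured for 48 h, then switched to serum-free induction medium. Chemicals were added at eight half-log concentrations up to 100 uM for 48 h. RNA was then isolated and HSPA1A measured by qRT-PCR with bidirectional curve fitting against DMSO.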

Read-out in test [8]: Hypoxia-inducible factor 1-alpha (Homo sapiens) (UniProt Q16665)
Description: LTEA_HepaRG_HIF1A: Life Technologies and Expression Analysis (LTEA) Assay for Hypoxia-inducible factor 1 (HIF1A) Trancription factor using HepaRG (AID 2283503). Summed up: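 HIF1A transcript level read by qRT-PCR (ACTB, GAPDH, POLR2A normalization) after 48 h chemical exposure of HepaRG cultures. Eight half-log concentrations, top 100 uM, 0.5% DMSO vehicle, duplicates; bidirectional curve fit against DMSO baseline.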

Read-out in test [9]: 3-Hydroxy-3-Methylglutaryl-CoA Synthase 2 (HMGCS2), HMGCS2 (gene 3158)
Description: LTEA_HepaRG_HMGCS2: Life Technologies and Expression Analysis (LTEA) Assay for 3-Hydroxy-3-Methylglutaryl-CoA Synthase 2 (HMGCS2) using HepaRG (AID 2283504). Summed up: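 This steatosis marker was read as HMGCS2 mRNA change in HepaRG cells treated 48 h with up to 100 uM chemical. Normalisation used housekeeping genes; activity in either direction was fitted relative to 0.5% DMSO vehicle.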

Read-out in the next test: HGF (gene 3082)
Description: LTEA_HepaRG_HGF: Life Technologies and Expression Analysis (LTEA) Assay for Hepatocyte Growth Facto (HGF) using HepaRG (AID 2283505). Summed up: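 Using HepaRG monolayers kept in 0.5% DMSO, chemicals were tested in duplicate over eight half-log concentrations from 100 uM for 48 h. Endpoint: HGF mRNA change relative to DMSO, normalized to ACTB/GAPDH/POLR2A.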

Read-out in test [10]: Insulin Like Growth Factor 1 (IGF1), IGF1 (gene 3479)
Description: LTEA_HepaRG_IGF1: Life Technologies and Expression Analysis (LTEA) Assay for Insulin Like Growth Factor 1 (IGF1) using HepaRG (AID 2283506). The method in brief: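 Cells are thawed, plated and cultured 48 h, then exposed in duplicate to chemical (highest 100 uM, half-log steps, 0.5% DMSO) for another 48 h. Total RNA is analysed by Fluidigm qRT-PCR for IGF1 expression relative to vehicle.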

Read-out in test [11]: Intercellular Adhesion Molecule 1 (ICAM1), ICAM1 (gene 3383)
Description: LTEA_HepaRG_ICAM1: Life Technologies and Expression Analysis (LTEA) Assay for Intercellular Adhesion Molecule 1 (ICAM1) using HepaRG (AID 2283507). Summed up: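 Using the human liver line HepaRG, compounds are tested in duplicate over 48 h at concentrations up to 100 uM. Expression is determined by TaqMan qRT-PCR, normalized to endogenous controls, and analysed relative to 0.5% DMSO vehicle.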

Read-out in test [12]: Insulin-like growth factor-binding protein 1 (IGFBP1), IGFBP1 (gene 3484)
Kind of test: LTEA_HepaRG_IGFBP1: Life Technologies and Expression Analysis (LTEA) Assay for Insulin-like growth factor-binding protein 1 (IGFBP1) using HepaRG (AID 2283508). The method in brief:
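HepaRG, 48 h, 8 conc. (max 100 uM, half-log), duplicates, 0.5% DMSO. Readout: TaqMan qRT-PCR, ACTB/GAPDH/POLR2A normalisation. Fit: bidirectional vs DMSO.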

Read-out in test [13]: Interleukin 6 Receptor (IL6R), IL6R (gene 3570)
Description: LTEA_HepaRG_IL6R: Life Technologies and Expression Analysis (LTEA) Assay for Interleukin 6 Receptor (IL6R) using HepaRG (AID 2283510).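 For AC50: differentiated human HepaRG liver cells in serum-free induction medium.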 The method in brief:
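Cells were thawed, plated and cultured 48 h, then medium was changed to serum-free induction medium. Chemicals were added in duplicate (100 uM top, half-log steps, 0.5% DMSO) for 48 h. Lysates were analyzed by qRT-PCR for IL6R expression.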

Read-out in test [14]: Potassium channel subfamily K member 1 (KCNK1), KCNK1 (gene 3775)
Description: LTEA_HepaRG_KCNK1: Life Technologies and Expression Analysis (LTEA) Assay for Potassium channel subfamily K member 1 (KCNK1) using HepaRG (AID 2283511). The method in brief:
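KCNK1 transcript measured by TaqMan qRT-PCR against three housekeeping genes, after HepaRG cells were treated 48 h with eight half-log concentrations (top 100 uM, 0.5% DMSO). Curves fitted bidirectionally relative to vehicle.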

Read-out in test [15]: Lipase C (LIPC), LIPC (gene 3990)
Description: LTEA_HepaRG_LIPC: Life Technologies and Expression Analysis (LTEA) Assay for Lipase C (LIPC) using HepaRG (AID 2283514). Summed up: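 LIPC expression was quantified by qRT-PCR against three housekeeping genes (ACTB, GAPDH, POLR2A). Differentiated human HepaRG cells received eight half-log doses (top 100 uM, 0.5% DMSO) in duplicate for 48 h; fitting bidirectional relative to DMSO.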

Read-out in test [16]: Interleukin 6 (IL6), IL6 (gene 3569)
Description: LTEA_HepaRG_IL6: Life Technologies and Expression Analysis (LTEA) Assay for Interleukin 6 (IL6) using HepaRG (AID 2283509). Summed up:
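Transcript levels, normalized to three housekeeping genes, were quantified by qRT-PCR after 48 h chemical treatment of HepaRG cells. Eight-point half-log series from 100 uM in 0.5% DMSO, duplicates. Fitted both directions against DMSO baseline.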

Read-out in test [17]: Keratin 19 (KRT19), KRT19 (gene 3880)
Description: LTEA_HepaRG_KRT19: Life Technologies and Expression Analysis (LTEA) Assay for Keratin 19 (KRT19) using HepaRG (AID 2283512). The method in brief: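 Readout is qRT-PCR of KRT19 mRNA, normalized to ACTB, GAPDH and POLR2A, from HepaRG cells treated 48 h with eight-point half-log dilutions topping at 100 uM. Activity in either direction is scored relative to 0.5% DMSO vehicle.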

Read-out in test [18]: JUN Transcription Factor, JUN (gene 3725)
Description: LTEA_HepaRG_JUN: Life Technologies and Expression Analysis (LTEA) Assay for JUN Transcription Factor using HepaRG (AID 2283513). Summed up:
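Read-out is JUN transcript level by TaqMan qRT-PCR, normalized to ACTB, GAPDH and POLR2A, after 48 h chemical treatment of HepaRG cells. Concentration-response spanned eight half-log points up to 100 uM in 0.5% DMSO.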

The source made the active and inactive calls. Rule for the calls: active = hit-call score of the fitted dose curve at least 0.9, where 1 is the maximum; inactive = score below 0.9.

Sequence of Hypoxia-inducible factor 1-alpha (Homo sapiens) (Q16665 whole entry, looked up): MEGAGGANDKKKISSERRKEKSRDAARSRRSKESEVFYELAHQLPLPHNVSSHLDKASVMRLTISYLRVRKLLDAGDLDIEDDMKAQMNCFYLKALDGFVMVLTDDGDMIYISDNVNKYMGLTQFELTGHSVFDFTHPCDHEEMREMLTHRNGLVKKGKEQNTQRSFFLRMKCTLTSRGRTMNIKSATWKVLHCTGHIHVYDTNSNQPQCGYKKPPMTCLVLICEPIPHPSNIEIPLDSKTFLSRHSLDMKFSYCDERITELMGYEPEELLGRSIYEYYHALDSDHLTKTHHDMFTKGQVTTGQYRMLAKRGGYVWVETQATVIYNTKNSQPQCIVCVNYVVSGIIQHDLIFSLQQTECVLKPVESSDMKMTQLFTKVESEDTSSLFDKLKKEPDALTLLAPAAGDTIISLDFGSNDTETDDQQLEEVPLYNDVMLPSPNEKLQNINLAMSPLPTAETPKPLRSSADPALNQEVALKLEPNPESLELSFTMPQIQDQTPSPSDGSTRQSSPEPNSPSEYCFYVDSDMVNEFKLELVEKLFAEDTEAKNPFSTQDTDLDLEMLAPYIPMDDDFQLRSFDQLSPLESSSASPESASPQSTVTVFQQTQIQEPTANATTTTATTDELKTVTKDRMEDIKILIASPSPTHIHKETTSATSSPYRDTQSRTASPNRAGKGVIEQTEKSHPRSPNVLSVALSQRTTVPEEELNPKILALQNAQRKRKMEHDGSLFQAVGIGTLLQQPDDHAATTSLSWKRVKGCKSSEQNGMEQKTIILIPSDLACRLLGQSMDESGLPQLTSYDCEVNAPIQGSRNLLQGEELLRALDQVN

In general, AC50 refers to the midpoint of the concentration-response curve, whichever way the signal moves. On to `Cc1cc(CCN2CCN(c3nsc4ccccc34)CC2)cc2c1NC(=O)CC2(C)C`, for which the AC50 in [1] was 58.6 µM (active); in test [2], 80.6 µM (active); in [3] it was 81.9 µM (active); in [5], 50 µM (active); in test [7], 50 µM (active); in test [9] it was 78 µM (active). Besides, the AC50 was 70.5 µM (active) in test [10], 90.9 µM (active) in [12], 84.7 µM (active) in test [13] and 81.6 µM (active) in test [15]. The result (in [4]; in test [6]; in test [8]; in the test with HGF (gene 3082); in test [11]; in [14]) was inactive.

On to `CC(C)(C)CC(C)(C)c1ccc(O)c(-n2nc3ccccc3n2)c1`, for which the AC50 in test [1] was 50 µM (active); in test [2], 50 µM (active); in [7] it was 72.7 µM (active); in [9], 50 µM (active); in [10] it was 50 µM (active). Further, the result (in test [3]; in test [4]; in test [5]; in test [6]; in [8]; in the test with HGF (gene 3082)) was inactive. For the same molecule, the outcome in [11], in test [12], in test [16], in test [13], in test [14] and in [15] was inactive.

Regarding `OC1CCCCC1`, the molecule was called inactive in test [1], in [2], in test [3], in test [4], in [5] and in test [6]. Further, the result (in test [7]; in [8]; in test [9]; with HGF (gene 3082); in [10]; in test [11]) was inactive. For the same molecule, the outcome in test [12], in [13], in test [14], in test [17] and in [15] was inactive.

As to `OC1CCC(C2CCCCC2)CC1` (stereo unspecified), the molecule was called inactive in [1], in test [2], in test [3], in test [4], in test [5] and in [6]. The molecule was called inactive (in [7]; in [8]; in [9]; with HGF (gene 3082); in test [10]; in [11]). Besides, the molecule was called inactive in test [12], in [13], in [14] and in test [15].

Consider `CCCCCCCCCCCCc1ccccc1S(=O)(=O)O`, for which the AC50 is 79.6 µM (active) in test [1]; 93.7 µM (active) in test [2]; 80.3 µM (active) in [3]; 50 µM (active) in test [5]; 13 µM (active) in test [7]; 14.4 µM (active) in [8]. Besides, the AC50 in test [9] was 83.1 µM (active); in test [10], 38.9 µM (active); in test [11], 82.1 µM (active); in test [12], 76.8 µM (active); in [16] it was 79.6 µM (active); in test [13], 83 µM (active). The AC50 in [15] is 72 µM (active). Further, the result (in [4]; in test [6]; with HGF (gene 3082); in test [14]) was inactive.

Regarding `CCCCCCCCOC(=O)CCCCCCCCC(=O)OCCCCCCCC`, the molecule was called inactive in test [1], in [2], in test [3], in [4], in test [5] and in test [6]. For the same molecule, the outcome (in [7]; in test [8]; in [9]; in the test with HGF (gene 3082); in [10]; in [11]) was inactive. The result in test [16], in [13], in test [14], in [17], in test [18] and in test [15] was inactive.
